Screening results deposited in PubChem BioAssay by National Center for Advancing Translational Sciences (NCATS).
In the library only some 1.4% were active in any assay of this set; here they are far more common.
12-LOX inh: inhibitors of human 12S-lipoxygenase ALOX12; purified 12hLO, xylenol orange hydroperoxide absorbance; 580,000 tested, 1.1% active; P18054; Potency, µM (series often up to 108 µM), without a hit: top-dose activity change, negative = inhibition, hits mostly inhibitors; also: potency is read from the fitted curve at half-maximal effect; % is scaled to controls: 0 for no effect and ±100 for the full control effect
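Purified human 12hLO (150 nM final) in 25 mM Hepes, 0.01% Triton X-100, pH 7.0 was preincubated 15 min at room temperature with compound. Then 40 uM arachidonic acid was added, 30 min. Hydroperoxide was read by Fe-XO absorbance ratio 573/405 nm.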
Vif-A3G inh: inhibitors of Vif-APOBEC3G interaction; AID 602310; Q9HC16; 410,000 tested, 0.076% active; Potency, µM (highest dose often 46.1 µM), without a hit: at the highest dose activity, negative = active, hits mostly inhibitors; HeLa A3G-eYFP + Vif (tagged APOBEC3G with the HIV-1 protein that degrades it), YFP fluorescence, overnight; also: potency is read from the fitted curve at half-maximal effect; % is scaled to controls: 0 for no effect and ±100 for the full control effect; nearly all actives have a fitted effect of over 60% in size
Target sequence (Q9HC16 whole entry, looked up): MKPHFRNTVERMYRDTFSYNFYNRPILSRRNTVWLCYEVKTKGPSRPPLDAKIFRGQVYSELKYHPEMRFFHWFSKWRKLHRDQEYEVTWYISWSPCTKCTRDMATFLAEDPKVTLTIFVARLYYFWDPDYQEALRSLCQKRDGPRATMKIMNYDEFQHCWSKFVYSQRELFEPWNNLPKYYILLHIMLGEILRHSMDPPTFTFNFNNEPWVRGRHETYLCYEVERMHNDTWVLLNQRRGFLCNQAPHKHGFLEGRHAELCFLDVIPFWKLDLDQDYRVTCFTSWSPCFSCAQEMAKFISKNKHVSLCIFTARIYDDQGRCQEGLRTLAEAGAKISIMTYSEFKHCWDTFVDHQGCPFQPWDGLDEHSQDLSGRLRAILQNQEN
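HeLa cells stably expressing Vif and C-terminally eYFP-tagged A3G, seeded overnight at 37 deg C, then exposed to compound by pintool overnight at 37 deg C. Rise in yellow fluorescence (Ex 488/Em 500-530, Acumen) marks blocked Vif-driven A3G degradation.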
Akt phos inh: inhibitors of Akt phosphorylation. Neuro2A IGF-stimulated pAkt S473 HTRF, 20 min; hits give low values. activity change, % for hits at 50 µM. 360,000 tested, 0.32% active. AID 651550; in the data active = activity change below about -80%; inconclusive = mostly about -51% to -80%; also: % is scaled to controls: 0 for no effect and ±100 for the full control effect
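Neuro2A cells in DMEM with 0.5% FBS, overnight at 37 deg C, given compound at single 50 µM final, then IGF (6 nM final) for 20 min at 37 deg C. Lysed; phospho-Akt Ser473 by HTRF after 24 h, 665/615 ratio.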
S-ASM inh: inhibitors of human secretory acid sphingomyelinase | P17405 | placental ASM, HMU-PC fluorogenic substrate, 60 min | Potency, µM (highest dose often 57.5 µM), for the others: at the highest dose activity change, negative = inhibition, usual class: inhibitors | 340,000 tested, 0.006% active | AID 504937; also: potency is read from the fitted curve at half-maximal effect
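qHTS format. ASM enzyme prepared from human placenta hydrolyses the fluorogenic substrate HMU-PC0 (9 uM final) over 60 min at 37 °C after a 10 min compound preincubation.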
Vif-A3F inh: inhibitors of Vif-A3F interaction; 390,000 tested, 0.2% active; AID 602313; HeLa A3F-eYFP + Vif (tagged APOBEC3F with the HIV-1 protein that degrades it), YFP fluorescence increase; Potency, µM (top dose mostly 46.1 µM), inactives show at the top dose activity, negative = active; also: potency is read from the fitted curve at half-maximal effect; % of control where 0% means no effect; nearly all actives have a fitted effect of over 65% in size
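HeLa cells stably expressing A3F-eYFP plus Vif, plated and incubated overnight at 37 deg C, then exposed to compounds overnight at 37 deg C. Blocked degradation read as raised yellow fluorescence (Ex 488/Em 500-530).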
TSG101-PTAP inh: blocks PTAP/TSG101 interaction to inhibit HIV-1 budding. 340,000 tested, under 10 active. Q99816. Potency, µM (top dose mostly 115 µM), inactives show at the highest dose activity change, negative = inhibition, most hits filed as inhibitors. Fluorescence polarization, FITC-PTAP peptide / Tsg101 binding; active = well fitted inhibition curve with a large enough effect in the main read-out, with a control signal flat, not every such curve was filed as active; inconclusive = small, poorly fitted or top-dose-only effect, or effect the other way, or a change in a side signal; inactive = no such curve, though single readings can be large or run the other way; also: potency is read from the fitted curve at half-maximal effect; % of control where 0% means no effect
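Tsg101 binding domain (10 uM final) was mixed with compound and a FITC-labeled PTAP peptide (50 nM final) in HEPES pH 7.5 buffer with NaCl, Tween 20, EDTA and TCEP; fluorescence polarization was read after 20 min at r.t.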
Active calls of the source: *; i = inactive; ? = inconclusive; . = not tested or not shown; [ ] = remark or other dose. Unless noted, calls follow the shape of the dose curve; as a rule, active = well fitted curve in the direction sought with a large enough effect; inconclusive = small, poorly fitted or top-dose-only effect, or another doubt; inactive = no such curve, though single readings can be large; an effect the other way counts as inactive or inconclusive.

SMILES	12-LOX inh	Vif-A3G inh	Akt phos inh	S-ASM inh	Vif-A3F inh	TSG101-PTAP inh
O=C1C(Cl)=C(NCc2ccco2)C(=O)c2ccccc21	?	-7%	i	-5%	?	0%
COC(=O)c1c(C)sc(-c2c(-c3ccc4c(c3)OCCO4)[nH]c3c2c(=O)n(C)c(=O)n3C)c1O	-21%	.	.	.	.	.
Cc1ccc2nc(-c3ccccn3)c(NC3CCCC3)n2c1	1%	0%	i	5%	7.9µM*	-5%
Cn1c(=O)n(Cc2nc(-c3ccccc3)no2)c(=O)c2ccccc21	-10%	.	.	.	.	.
CCNC(=O)NC(=O)CN(Cc1ccccn1)C(C)C	7%	.	.	.	.	.
CC1CCN(C(=O)CSc2nc(N)c3c4c(sc3n2)CN(C)CC4)CC1	.	1%	i	63%	.	1%
CN1CCN(C(CNCC(O)COC2CCCc3ccccc32)c2cccs2)CC1 (stereo not drawn)	2%	.	.	.	.	.
CCCc1cc(=O)[nH]c(SCC(N)=O)n1	-20%	1%	-125%*	2%	-3%	-1%
O=C(NC(=S)Nn1cnnc1)c1ccccc1Br	-26%	4%	i	6%	12%	-4%
C=CCNc1nc2c(c(=O)[nH]c(=O)n2C)n1CCCCC	438%	1%	-114%*	0%	1%	-8%
COc1ccc2c(c1)S/C(=C\C(=O)c1ccncc1)N2C	45µM*	-10%	i	-9%	?	4%
Cc1ccc(CN(C(=O)CCCc2cccs2)C2CC2)cc1	8.9µM*	.	.	.	.	.
CCc1ccc(OCCn2ccnc2)cc1	?	1%	i	1%	-3%	0%
CN1CCN(CC2CNCCO2)CC1 (stereo not drawn)	39%	.	.	.	.	.
O=C(NCC(F)(F)F)c1cc(-c2ccc3c(c2)OCCO3)nc2ccccc12	-46%	.	.	.	.	.
C#CCOc1ccc(/C=C2/C(=O)ON=C2C)cc1Cl	8.9µM*	-5%	i	-2%	-5%	-8%
O=C(NC(=S)Nc1cccc(NC(=S)NC(=O)c2ccccc2)c1)c1ccccc1	14µM*	-17%	i	0%	-8%	-6%
Cc1noc(C)c1-c1nc(NCCN2CCOCC2)c2ccccc2n1	56µM*	.	.	.	.	.
N#Cc1ccc(Cn2cnc3ccccc3c2=O)c(F)c1	-15%	.	.	.	.	.
COc1ccc(C(=O)N(CN2CCCC2=O)c2ccccc2OC)cc1OC	-6%	-1%	-111%*	2%	6%	-1%
O=C(NC(=S)Nc1ccc(N2CCCCC2)c(Cl)c1)c1ccc2c(c1)OCCO2	22µM*	-26%	i	-3%	10µM*	13%
CCN(c1ccc(NC(=O)COC(=O)c2ccc3ccccc3n2)cc1)C(C)C	5µM*	1%	i	-5%	0%	-1%
O=C1C=CC(=O)N1CCCCCCCCCCN1C(=O)C=CC1=O	2µM*	-10%	i	1%	0%	-5%
Cc1ccc(C)c(SCC(=O)Cc2ccccc2F)c1	85%	.	.	.	.	.
COc1cc(CN2CCN(c3cccc(C)c3C)CC2)cc(OC)c1O	?	1%	i	17%	-1%	-1%
SMILES	12-LOX inh	Vif-A3G inh	Akt phos inh	S-ASM inh	Vif-A3F inh	TSG101-PTAP inh
Cc1ccc(S(=O)(=O)N(CC(=O)NCCc2ccccc2)Cc2c(F)cccc2Cl)cc1	-23%	.	.	.	.	.
CCCOc1ccc(CC(=O)NCC2(c3ccccc3)CCOCC2)cc1OC	-19%	0%	-117%*	2%	-7%	0%
Cc1ccc([C@H]2N[C@]3(CCCN(Cc4cccn4C)C3=O)[C@H]3C(=O)N(Cc4ccccc4)C(=O)[C@@H]23)cc1	?	-1%	i	.	5%	.
O=C(Nc1nnc(C2CC2)s1)C1CC(c2cccc(F)c2)=NO1 (stereo not drawn)	-17%	.	.	.	.	.
CC(=O)c1c(N2CCOCC2)[nH]c(-c2ccccc2)nc1=S	?	-3%	i	4%	-4%	-2%
N#Cc1nc(-c2ccco2)oc1N1CCN(C(=O)c2ccc(F)cc2F)CC1	-12%	.	.	.	.	.
O=C(NC1(c2ccccc2)CCC1)c1cc(=O)[nH]c2ccccc12	11µM*	.	.	.	.	.
CC1CCc2c(sc(Nc3nc4c(F)cccc4s3)c2C(N)=O)C1 (stereo not drawn)	45µM*	?	i	230%	?	-8%
CSc1nsc(/C=C/Nc2ccc(F)cc2)c1C#N	?	?	i	55%	22µM*	9%
Cc1ccc(C(=O)Nc2c(C)n(C)n(-c3ccccc3)c2=O)cc1S(=O)(=O)N1CCOCC1	-4%	4%	i	0%	-1%	-6%
CCn1c(SCC(=O)Nc2ccc(C(=O)O)cc2)nnc1-c1ccccc1Cl	-8%	.	.	.	.	.
O=C(c1ccc(S(=O)(=O)N2CCC(c3nc4ccccc4[nH]3)CC2)cc1)N1CCOCC1	5.6µM*	-1%	i	1%	2%	.
CCCCCCOc1ccc(C(=O)CCN(C)C)cc1	32µM*	.	.	.	.	.
S=c1[nH]nc(-c2ccccc2)n1/N=C/c1cccc(Br)c1	6%	-3%	i	0%	7%	-3%
